# From PMC7862700, “An all-to-all approach to the identification of sequence-specific readers for epigenetic DNA modifications on cytosine”
# Tests used:
# Test in all cases: DAPPL (digital affinity profiling via proximity ligation, sequencing); 10 mM Tris-HCl pH 7.5, 50 mM NaCl, 1 mM DTT, 4% glycerol, room temperature, 30 min; GST-TFs on glutathione beads, 16-mer random dsDNA library, 0.1% formaldehyde crosslink after washing; high values mean tight binding
# FLI1 = biological target: T1, FLI1 (Homo sapiens, UniProt Q01543 1-452); settings: protein: recombinant; tags: N-terminal GST; dsDNA, one strand shown
# T1 sequence: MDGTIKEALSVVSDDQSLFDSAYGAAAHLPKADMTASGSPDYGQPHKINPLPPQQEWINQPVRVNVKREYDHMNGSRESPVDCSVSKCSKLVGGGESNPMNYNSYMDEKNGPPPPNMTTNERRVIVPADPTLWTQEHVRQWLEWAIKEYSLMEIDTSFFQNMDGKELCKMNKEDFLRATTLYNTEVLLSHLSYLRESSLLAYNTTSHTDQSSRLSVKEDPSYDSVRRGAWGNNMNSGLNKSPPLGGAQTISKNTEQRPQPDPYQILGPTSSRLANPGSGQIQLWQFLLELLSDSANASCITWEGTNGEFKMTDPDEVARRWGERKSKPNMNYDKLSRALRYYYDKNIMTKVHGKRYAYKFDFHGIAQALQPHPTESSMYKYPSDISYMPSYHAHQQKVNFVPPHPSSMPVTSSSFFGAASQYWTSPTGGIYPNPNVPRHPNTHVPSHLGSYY
# Method in brief: (§1)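 In yeast, human transcription factors were expressed with a GST fusion, then pulled down on glutathione beads and given DNA barcodes. Pooled with a tag-only sample, they were exposed to 200 nmole of a 16-mer random double-stranded DNA library (Tris/NaCl/DTT/glycerol buffer, room temperature, 30 min), washed, crosslinked with 0.1% formaldehyde, proximity-ligated using BsaI/T4 ligase for 1 h at 37 °C, PCR-amplified and read on an Illumina NextSeq500. Each hexamer's frequency of reads for a factor, divided by the matching frequency for the tag-only sample, gives the binding signal.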
# ELK1 = biological target: T2, ELK1 (Homo sapiens, UniProt P19419 1-428); settings: protein: recombinant; tags: N-terminal GST; dsDNA, one strand shown
# T2 sequence: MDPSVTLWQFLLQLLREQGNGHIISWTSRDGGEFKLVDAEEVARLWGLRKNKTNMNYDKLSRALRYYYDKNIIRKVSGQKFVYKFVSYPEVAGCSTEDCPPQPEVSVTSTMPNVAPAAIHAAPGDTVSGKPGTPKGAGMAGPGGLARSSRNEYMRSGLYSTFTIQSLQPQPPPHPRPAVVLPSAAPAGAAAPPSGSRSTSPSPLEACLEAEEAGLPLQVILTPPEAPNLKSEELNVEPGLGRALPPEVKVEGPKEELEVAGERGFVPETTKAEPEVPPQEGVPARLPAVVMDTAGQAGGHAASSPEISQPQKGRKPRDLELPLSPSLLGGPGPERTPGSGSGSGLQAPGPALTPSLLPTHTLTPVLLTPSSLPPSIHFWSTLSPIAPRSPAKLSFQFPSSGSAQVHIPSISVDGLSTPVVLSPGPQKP
# Method in brief: as §1
# GABPA = biological target: T3, GABPA (Homo sapiens, UniProt Q06546 1-454); settings: protein: recombinant; tags: N-terminal GST; dsDNA, one strand shown
# T3 sequence: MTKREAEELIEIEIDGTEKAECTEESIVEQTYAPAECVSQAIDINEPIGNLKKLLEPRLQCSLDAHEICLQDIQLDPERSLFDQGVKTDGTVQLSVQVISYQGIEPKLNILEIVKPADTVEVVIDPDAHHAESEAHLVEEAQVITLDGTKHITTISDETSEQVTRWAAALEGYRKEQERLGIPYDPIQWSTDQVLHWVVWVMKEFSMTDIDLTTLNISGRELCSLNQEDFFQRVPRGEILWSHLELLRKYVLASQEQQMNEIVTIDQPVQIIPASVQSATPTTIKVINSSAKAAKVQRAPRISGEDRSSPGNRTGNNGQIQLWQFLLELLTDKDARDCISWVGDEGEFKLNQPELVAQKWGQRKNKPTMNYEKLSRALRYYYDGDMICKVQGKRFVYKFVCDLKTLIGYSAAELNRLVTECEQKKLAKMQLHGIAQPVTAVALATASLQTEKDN
# Method in brief: as §1
# ERG = biological target: T4, ERG (Homo sapiens, UniProt P11308 1-479); settings: protein: recombinant; tags: N-terminal GST; dsDNA, one strand shown
# T4 sequence: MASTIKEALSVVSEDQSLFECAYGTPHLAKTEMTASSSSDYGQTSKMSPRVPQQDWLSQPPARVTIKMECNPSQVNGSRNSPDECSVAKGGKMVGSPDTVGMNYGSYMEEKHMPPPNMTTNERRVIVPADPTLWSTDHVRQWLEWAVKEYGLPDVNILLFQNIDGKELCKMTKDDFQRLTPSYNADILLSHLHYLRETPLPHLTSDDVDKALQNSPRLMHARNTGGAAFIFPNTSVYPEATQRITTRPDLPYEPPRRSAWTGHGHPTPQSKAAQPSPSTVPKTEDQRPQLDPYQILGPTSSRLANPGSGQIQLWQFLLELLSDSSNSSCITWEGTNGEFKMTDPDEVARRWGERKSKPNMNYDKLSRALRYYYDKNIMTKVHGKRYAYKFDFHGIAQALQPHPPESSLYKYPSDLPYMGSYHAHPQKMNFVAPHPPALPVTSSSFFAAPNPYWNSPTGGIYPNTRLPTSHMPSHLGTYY
# Method in brief: as §1
# ELF1 = ELF1 (Homo sapiens, UniProt P32519 1-619); settings: protein: recombinant; tags: N-terminal GST; dsDNA, one strand shown
# Method in brief: as §1
# EHF = biological target: T5, EHF (Homo sapiens, UniProt Q9NZC4 1-300); settings: protein: recombinant; tags: N-terminal GST; dsDNA, one strand shown
# T5 sequence: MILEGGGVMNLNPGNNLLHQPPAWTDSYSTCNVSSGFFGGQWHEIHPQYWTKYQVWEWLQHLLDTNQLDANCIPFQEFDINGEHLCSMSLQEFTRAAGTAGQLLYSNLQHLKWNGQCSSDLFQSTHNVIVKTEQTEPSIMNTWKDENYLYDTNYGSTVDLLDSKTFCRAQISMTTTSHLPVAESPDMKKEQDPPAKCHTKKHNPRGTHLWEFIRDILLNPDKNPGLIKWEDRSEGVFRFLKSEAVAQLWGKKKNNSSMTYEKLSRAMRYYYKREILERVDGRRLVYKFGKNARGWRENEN
# Method in brief: as §1
# SPI1 = SPI1 (Homo sapiens, UniProt P17947 1-270); settings: protein: recombinant; tags: N-terminal GST; dsDNA, one strand shown
# Method in brief: as §1
# SPIB = SPIB (Homo sapiens, UniProt Q01892 1-262); settings: protein: recombinant; tags: N-terminal GST; dsDNA, one strand shown
# Method in brief: as §1
# ELK3 = biological target: T6, ELK3 (Homo sapiens, UniProt P41970 1-407); settings: protein: recombinant; tags: N-terminal GST; dsDNA, one strand shown
# T6 sequence: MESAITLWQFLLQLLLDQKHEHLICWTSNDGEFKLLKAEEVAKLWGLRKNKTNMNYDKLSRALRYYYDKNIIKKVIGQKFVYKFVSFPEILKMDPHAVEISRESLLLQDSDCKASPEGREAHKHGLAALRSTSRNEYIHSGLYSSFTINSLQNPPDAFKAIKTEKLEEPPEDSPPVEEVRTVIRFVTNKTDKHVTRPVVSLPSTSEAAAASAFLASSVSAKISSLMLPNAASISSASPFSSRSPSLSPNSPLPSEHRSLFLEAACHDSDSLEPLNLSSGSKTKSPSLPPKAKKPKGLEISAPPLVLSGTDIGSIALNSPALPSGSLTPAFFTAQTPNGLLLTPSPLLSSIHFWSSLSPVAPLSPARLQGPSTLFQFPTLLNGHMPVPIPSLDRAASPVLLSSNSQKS
# Method in brief: as §1
# FEV = biological target: T7, FEV (Homo sapiens, UniProt Q99581 1-238); settings: protein: recombinant; tags: N-terminal GST; dsDNA, one strand shown
# T7 sequence: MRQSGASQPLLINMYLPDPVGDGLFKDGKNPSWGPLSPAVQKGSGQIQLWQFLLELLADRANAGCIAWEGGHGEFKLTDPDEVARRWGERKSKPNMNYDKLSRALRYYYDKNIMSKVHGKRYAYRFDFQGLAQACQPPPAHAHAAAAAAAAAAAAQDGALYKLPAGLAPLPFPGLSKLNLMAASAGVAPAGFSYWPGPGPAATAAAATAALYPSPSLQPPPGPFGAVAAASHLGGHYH
# Method in brief: as §1
# ETV5 = ETV5 (Homo sapiens, UniProt P41161 1-510); settings: protein: recombinant; tags: N-terminal GST; dsDNA, one strand shown
# Method in brief: as §1
# HSF1 = HSF1 (Homo sapiens, UniProt Q00613 1-529); settings: protein: recombinant; tags: N-terminal GST; chain copies: 3; dsDNA, one strand shown
# Method in brief: as §1
# SPIC = biological target: T8, SPIC (Homo sapiens, UniProt Q8N5J4 1-248); settings: protein: recombinant; tags: N-terminal GST; dsDNA, one strand shown
# T8 sequence: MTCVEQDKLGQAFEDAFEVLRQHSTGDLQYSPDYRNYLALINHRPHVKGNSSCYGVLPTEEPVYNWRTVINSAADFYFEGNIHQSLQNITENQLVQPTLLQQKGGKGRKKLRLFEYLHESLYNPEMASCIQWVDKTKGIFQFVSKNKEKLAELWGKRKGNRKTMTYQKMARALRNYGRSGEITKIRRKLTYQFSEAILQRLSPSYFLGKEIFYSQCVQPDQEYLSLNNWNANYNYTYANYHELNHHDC
# Method in brief: as §1
# ELF4 = ELF4 (Homo sapiens, UniProt Q99607 1-663); settings: protein: recombinant; tags: N-terminal GST; dsDNA, one strand shown
# Method in brief: as §1
# ELK4 = biological target: T9, ELK4 (Homo sapiens, UniProt P28324-2 1-405); settings: protein: recombinant; tags: N-terminal GST; dsDNA, one strand shown
# T9 sequence: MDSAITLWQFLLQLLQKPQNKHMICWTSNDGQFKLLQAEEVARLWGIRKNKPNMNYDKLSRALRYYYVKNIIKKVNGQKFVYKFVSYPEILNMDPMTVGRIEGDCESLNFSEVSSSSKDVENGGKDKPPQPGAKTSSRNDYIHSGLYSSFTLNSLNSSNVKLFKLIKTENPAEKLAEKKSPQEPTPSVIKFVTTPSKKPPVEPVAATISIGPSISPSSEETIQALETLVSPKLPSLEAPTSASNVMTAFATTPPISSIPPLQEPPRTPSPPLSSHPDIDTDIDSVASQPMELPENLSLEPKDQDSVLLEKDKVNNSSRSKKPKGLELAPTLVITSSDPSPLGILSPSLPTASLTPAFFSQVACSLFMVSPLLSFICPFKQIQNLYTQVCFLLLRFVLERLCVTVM
# Method in brief: as §1
# ETV2 = biological target: T10, ETV2 (Homo sapiens, UniProt O00321 1-342); settings: protein: recombinant; tags: N-terminal GST; dsDNA, one strand shown
# T10 sequence: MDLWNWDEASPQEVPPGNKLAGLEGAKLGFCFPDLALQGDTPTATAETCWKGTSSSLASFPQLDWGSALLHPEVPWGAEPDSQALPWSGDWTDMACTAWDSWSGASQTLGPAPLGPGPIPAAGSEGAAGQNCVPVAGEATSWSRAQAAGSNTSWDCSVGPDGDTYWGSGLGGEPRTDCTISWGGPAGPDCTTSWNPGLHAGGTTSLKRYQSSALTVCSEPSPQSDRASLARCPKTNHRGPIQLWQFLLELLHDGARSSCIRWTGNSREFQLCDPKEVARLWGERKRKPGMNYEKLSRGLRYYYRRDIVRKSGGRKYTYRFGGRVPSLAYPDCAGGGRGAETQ
# Method in brief: as §1
# ELF3 = biological target: T11, ELF3 (Homo sapiens, UniProt P78545 1-371); settings: protein: recombinant; tags: N-terminal GST; dsDNA, one strand shown
# T11 sequence: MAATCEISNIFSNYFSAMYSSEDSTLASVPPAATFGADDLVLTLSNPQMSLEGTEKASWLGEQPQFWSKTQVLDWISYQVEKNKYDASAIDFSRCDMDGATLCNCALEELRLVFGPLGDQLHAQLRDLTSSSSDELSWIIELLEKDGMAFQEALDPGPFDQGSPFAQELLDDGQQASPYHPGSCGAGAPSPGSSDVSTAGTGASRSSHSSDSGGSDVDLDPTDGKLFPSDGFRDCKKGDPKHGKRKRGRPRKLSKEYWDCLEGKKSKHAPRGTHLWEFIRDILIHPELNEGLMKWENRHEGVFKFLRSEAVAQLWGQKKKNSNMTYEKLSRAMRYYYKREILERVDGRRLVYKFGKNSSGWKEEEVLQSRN
# Method in brief: as §1
# CRX = CRX (Homo sapiens, UniProt O43186 1-299); settings: protein: recombinant; tags: N-terminal GST; dsDNA, one strand shown
# Method in brief: as §1
# ETV1 = ETV1 (Homo sapiens, UniProt P50549 1-477); settings: protein: recombinant; tags: N-terminal GST; dsDNA, one strand shown
# Method in brief: as §1
# Sequence of ELF1 (P32519 whole entry): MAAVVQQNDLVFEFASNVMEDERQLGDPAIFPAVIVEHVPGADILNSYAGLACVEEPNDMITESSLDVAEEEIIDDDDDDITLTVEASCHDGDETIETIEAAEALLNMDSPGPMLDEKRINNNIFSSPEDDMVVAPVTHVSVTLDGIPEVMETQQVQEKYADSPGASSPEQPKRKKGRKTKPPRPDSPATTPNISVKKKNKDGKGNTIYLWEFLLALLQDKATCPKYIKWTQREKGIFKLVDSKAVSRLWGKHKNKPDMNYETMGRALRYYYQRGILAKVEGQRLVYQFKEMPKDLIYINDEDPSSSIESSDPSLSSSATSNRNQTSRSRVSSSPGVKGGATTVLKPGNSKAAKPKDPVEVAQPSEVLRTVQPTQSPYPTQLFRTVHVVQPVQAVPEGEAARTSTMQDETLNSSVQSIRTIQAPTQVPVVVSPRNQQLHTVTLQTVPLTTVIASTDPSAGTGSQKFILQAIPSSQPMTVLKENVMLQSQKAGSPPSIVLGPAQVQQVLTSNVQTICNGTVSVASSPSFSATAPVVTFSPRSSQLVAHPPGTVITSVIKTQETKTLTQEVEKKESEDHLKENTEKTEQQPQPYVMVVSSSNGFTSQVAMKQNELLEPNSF
# Sequence of HSF1 (Q00613 whole entry): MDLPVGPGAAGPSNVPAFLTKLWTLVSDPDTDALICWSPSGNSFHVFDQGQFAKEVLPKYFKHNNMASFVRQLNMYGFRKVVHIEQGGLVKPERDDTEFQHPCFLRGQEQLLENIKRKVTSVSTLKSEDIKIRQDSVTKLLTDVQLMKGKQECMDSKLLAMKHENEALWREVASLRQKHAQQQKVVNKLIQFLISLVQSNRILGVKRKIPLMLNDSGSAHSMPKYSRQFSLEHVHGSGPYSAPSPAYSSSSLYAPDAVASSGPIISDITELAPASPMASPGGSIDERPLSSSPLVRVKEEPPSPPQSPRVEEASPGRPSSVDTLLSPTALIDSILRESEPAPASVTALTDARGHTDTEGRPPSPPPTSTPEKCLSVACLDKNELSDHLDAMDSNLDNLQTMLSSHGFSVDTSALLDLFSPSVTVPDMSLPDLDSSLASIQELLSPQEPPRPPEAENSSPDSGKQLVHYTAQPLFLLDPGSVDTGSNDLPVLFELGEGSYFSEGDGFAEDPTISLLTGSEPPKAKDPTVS
# Sequence of CRX (O43186 whole entry): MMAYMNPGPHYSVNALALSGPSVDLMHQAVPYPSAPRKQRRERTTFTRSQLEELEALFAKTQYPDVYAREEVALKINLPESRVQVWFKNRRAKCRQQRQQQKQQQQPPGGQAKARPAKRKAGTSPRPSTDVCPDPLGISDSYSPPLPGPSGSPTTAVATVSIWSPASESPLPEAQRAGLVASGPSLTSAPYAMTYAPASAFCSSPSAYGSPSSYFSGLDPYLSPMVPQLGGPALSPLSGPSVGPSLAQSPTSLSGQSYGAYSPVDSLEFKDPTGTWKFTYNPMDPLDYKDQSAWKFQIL
# Sequence of ETV5 (P41161 whole entry): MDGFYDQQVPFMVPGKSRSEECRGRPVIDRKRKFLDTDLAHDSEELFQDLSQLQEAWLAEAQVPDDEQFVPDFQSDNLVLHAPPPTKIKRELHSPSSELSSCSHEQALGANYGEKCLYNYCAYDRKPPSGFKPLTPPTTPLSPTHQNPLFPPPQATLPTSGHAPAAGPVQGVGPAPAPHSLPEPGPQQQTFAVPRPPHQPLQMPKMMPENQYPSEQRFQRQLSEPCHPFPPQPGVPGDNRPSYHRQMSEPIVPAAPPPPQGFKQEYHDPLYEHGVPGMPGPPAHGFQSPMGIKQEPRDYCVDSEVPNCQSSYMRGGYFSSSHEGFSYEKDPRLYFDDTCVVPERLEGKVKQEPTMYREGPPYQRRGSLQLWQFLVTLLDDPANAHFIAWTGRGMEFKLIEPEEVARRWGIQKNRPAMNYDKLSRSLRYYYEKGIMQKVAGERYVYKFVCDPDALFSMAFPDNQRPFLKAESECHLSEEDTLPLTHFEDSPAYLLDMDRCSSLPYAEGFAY
# Sequence of ELF4 (Q99607 whole entry): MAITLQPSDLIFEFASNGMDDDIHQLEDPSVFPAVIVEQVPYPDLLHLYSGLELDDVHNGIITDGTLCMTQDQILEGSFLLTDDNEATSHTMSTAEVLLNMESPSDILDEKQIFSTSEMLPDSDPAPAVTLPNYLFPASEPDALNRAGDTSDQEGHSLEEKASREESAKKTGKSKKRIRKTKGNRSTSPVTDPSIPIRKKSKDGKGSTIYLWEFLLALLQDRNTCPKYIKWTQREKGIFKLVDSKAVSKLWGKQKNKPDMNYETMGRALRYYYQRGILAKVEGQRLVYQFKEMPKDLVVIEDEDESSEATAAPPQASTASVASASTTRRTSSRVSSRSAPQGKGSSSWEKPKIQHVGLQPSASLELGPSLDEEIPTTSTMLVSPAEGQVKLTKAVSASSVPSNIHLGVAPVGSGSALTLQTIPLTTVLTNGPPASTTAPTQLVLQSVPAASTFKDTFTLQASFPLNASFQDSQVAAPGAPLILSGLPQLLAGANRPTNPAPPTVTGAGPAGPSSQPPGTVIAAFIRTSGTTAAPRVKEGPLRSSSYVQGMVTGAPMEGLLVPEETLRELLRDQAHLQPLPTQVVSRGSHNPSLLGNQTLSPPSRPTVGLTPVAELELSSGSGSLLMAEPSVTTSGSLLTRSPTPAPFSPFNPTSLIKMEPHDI
# Sequence of ETV1 (P50549 whole entry): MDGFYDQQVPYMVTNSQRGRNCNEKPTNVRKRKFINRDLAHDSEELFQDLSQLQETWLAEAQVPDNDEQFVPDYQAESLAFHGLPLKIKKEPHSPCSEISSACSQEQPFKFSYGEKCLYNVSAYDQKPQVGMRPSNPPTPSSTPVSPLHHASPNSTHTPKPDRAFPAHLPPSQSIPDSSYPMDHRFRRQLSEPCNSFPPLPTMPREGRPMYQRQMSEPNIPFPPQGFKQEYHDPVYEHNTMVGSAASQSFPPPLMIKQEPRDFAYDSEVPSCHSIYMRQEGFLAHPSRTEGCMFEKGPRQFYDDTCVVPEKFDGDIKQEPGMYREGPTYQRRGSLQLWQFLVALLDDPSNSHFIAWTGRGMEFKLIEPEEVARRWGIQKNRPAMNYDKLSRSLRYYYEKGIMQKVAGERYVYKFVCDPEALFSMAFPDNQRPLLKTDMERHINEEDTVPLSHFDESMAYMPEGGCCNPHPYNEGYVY
# Sequence of SPIB (Q01892 whole entry): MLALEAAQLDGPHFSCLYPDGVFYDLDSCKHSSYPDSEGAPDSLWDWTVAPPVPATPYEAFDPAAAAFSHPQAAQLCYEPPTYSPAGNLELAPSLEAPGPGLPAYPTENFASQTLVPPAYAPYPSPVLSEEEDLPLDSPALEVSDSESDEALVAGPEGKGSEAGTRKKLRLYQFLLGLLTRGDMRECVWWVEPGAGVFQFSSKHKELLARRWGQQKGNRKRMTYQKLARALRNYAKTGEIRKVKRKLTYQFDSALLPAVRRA
sequence,measurement,setting,value
TTGTGG,binding signal,FLI1,"1.52 fold enrichment (6-mer frequency, TF over GST control)"
same,binding signal,ELK1,"1.36 fold enrichment (6-mer frequency, TF over GST control)"
same,binding signal,GABPA,"1.41 fold enrichment (6-mer frequency, TF over GST control)"
same,binding signal,ERG,"1.26 fold enrichment (6-mer frequency, TF over GST control)"
same,binding signal,ELF1,"1.34 fold enrichment (6-mer frequency, TF over GST control)"
same,binding signal,EHF,"1.3 fold enrichment (6-mer frequency, TF over GST control)"
same,binding signal,SPI1,"1.46 fold enrichment (6-mer frequency, TF over GST control)"
same,binding signal,SPIB,"1.29 fold enrichment (6-mer frequency, TF over GST control)"
same,binding signal,ELK3,"1.43 fold enrichment (6-mer frequency, TF over GST control)"
same,binding signal,FEV,"1.27 fold enrichment (6-mer frequency, TF over GST control)"
same,binding signal,ETV5,"1.41 fold enrichment (6-mer frequency, TF over GST control)"
same,binding signal,HSF1,"1.37 fold enrichment (6-mer frequency, TF over GST control)"
same,binding signal,SPIC,"1.44 fold enrichment (6-mer frequency, TF over GST control)"
same,binding signal,ELF4,"1.51 fold enrichment (6-mer frequency, TF over GST control)"
same,binding signal,ELK4,"1.35 fold enrichment (6-mer frequency, TF over GST control)"
same,binding signal,ETV2,"1.29 fold enrichment (6-mer frequency, TF over GST control)"
same,binding signal,ELF3,"1.34 fold enrichment (6-mer frequency, TF over GST control)"
same,binding signal,CRX,"1.46 fold enrichment (6-mer frequency, TF over GST control)"
same,binding signal,ETV1,"1.27 fold enrichment (6-mer frequency, TF over GST control)"
